32 molecules from PubChem BioAssay can be followed below.

Structures are written as SMILES. Unmarked numbers belong to inactive results. Activity calls are given as the source filed them. Cut-off read from the data, not from the text of the source, unless noted: active = inhibition above about 36%; inactive = the rest.

In assay [1] the test system is transactivating tegument protein VP16 (Human herpesvirus 1). The experiment in a line: VP16 transactivation reporter inhibitors, counter-screen for SRC2 inhibitor project, cell-based, luminescence, single concentration (AID 652007). Conditions: cell-based VP16 transactivation luciferase reporter, at 8.9 µM, active compounds read high.
Assay [2] concerns the target Nuclear receptor coactivator 2 (Homo sapiens) (UniProt Q15596). The experiment in a line: SRC2 coactivator transcriptional activity inhibitors, confirmation, cell-based, luminescence, HEK293, triplicate (AID 652008;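 active = mean inhibition above 46.5%, the solvent-only control mean plus 3 SD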;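 note: 0% = DMSO-treated cells and 100% = Gossypol at 36 µM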). Conditions: HEK293 GAL4-SRC2 luciferase reporter, at 8.9 µM, active compounds read high.

Sequence of Nuclear receptor coactivator 2 (Homo sapiens) (Q15596 whole entry, looked up, the tested form may be a part): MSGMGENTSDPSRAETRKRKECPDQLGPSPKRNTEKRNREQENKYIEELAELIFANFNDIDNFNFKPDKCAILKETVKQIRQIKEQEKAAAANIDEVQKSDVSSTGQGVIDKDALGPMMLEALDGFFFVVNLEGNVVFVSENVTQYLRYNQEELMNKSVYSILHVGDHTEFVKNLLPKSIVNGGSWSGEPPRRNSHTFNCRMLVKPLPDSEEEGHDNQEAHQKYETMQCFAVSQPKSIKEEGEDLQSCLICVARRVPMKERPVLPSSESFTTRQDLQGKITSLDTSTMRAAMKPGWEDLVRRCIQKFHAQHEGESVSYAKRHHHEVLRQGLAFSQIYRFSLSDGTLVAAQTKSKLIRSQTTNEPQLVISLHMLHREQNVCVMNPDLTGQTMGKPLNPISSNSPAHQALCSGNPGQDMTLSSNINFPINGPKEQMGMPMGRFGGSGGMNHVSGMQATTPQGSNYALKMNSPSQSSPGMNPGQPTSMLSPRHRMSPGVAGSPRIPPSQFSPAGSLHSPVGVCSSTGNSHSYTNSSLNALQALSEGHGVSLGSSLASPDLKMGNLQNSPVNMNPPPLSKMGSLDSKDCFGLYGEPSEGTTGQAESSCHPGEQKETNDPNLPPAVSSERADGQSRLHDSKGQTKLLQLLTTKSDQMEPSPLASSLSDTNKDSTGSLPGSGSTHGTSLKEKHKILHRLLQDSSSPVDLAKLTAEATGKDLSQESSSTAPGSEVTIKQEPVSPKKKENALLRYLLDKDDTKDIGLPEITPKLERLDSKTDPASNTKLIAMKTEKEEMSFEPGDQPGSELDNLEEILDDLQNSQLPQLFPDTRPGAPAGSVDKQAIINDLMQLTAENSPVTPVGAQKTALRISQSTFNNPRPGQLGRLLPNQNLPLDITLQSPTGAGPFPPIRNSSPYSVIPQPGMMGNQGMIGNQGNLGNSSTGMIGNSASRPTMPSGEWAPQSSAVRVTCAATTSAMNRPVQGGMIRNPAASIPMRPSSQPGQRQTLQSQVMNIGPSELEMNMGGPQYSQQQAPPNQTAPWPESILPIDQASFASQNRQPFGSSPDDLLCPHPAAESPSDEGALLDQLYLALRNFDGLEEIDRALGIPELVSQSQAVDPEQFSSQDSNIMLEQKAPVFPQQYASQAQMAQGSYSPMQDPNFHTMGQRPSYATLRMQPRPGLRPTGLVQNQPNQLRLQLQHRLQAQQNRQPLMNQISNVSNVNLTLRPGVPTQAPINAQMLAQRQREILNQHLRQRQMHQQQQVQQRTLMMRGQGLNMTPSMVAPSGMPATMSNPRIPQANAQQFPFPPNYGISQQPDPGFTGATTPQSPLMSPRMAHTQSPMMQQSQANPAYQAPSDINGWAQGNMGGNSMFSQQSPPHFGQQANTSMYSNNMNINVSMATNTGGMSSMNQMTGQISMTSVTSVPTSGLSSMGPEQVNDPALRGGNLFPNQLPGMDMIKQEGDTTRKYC

Take `CC(=O)Nc1cccc(-c2cc(NC(C)=O)c3ncc(-c4ccc(F)cc4)n3c2)c1`: the figures for the inhibition in assay [1] and in assay [2] were 12% and 2.54%, respectively.

Turning to `CC(C)(C)c1ccc(-c2noc(CCC(=O)NCc3ccco3)n2)cc1`, the results for the inhibition in assay [1] and in assay [2] were 40.9% (active) and 59.5% (active), respectively.

As for `CCCN(CCC)Cc1c(C(=O)N/N=C/CCc2ccccc2)nnn1-c1nonc1N`, the inhibition in assay [1] is -6.81%; in assay [2], -9.2%.

As to `COc1ccc(NC(=O)Nc2nnc(Cc3ccc(OC)c(OC)c3)s2)cc1`, the inhibition in assay [1] is 4.37%; in assay [2], -0.57%.

As for `Cc1ccc(-n2nc3ccc(N)cc3n2)c(C)c1`, the inhibition was -39.4% in assay [1] and 21.3% in assay [2].

On to `Cc1ccc(C(=O)Nc2ncc([N+](=O)[O-])s2)cc1`, for which the inhibition in assay [1] was -7.15%; in assay [2] it was 57.7% (active).

With `C[N+]1(CC2COC3(CCCCC3)O2)CCCC1` (centres undefined), the inhibition was -9.45% in assay [1] and -21.5% in assay [2].

As to `CN=C1CC(SC)=C1c1ccc(C)cc1`, the values for the inhibition in assay [1] and in assay [2] were -10.3% and 1.69%, respectively.

Take `CCC(C)[C@H](NC(=O)C1CC(=O)N(c2ccc(OC)cc2)C1)C(=O)N1CCCCC1` (some centres undefined): the inhibition in assay [1] was 6.37%; in assay [2], 10.3%.

In the case of `Cc1ccc(NC(=O)C2CCC(C(C)(C)C)CC2)cc1S(=O)(=O)N1CCOCC1` (centres undefined), the inhibition in assay [1] is 3.84%; in assay [2], 12.3%.

As for `COc1cc(NC(=O)COC(=O)c2[nH]c(C)c(C(C)=O)c2C)cc(OC)c1`, the values for the inhibition in assay [1] and in assay [2] were 9.16% and 15.2%, respectively.

Take `Cc1nc(S(=O)(=O)N(C)c2ccccc2)c(C#N)c(C)c1Cl`: the inhibition in assay [1] was 3.59%; in assay [2] it was 40.9%.

On to `CCCCCc1ccc(-c2ccc(/C=C/C(=O)O)cc2)nc1`, for which the inhibition in assay [1] was -23.1%; in assay [2] it was 60.2% (active).

Turning to `O=c1[nH][nH]c(-c2ccccc2O)c1C(C[N+](=O)[O-])c1ccc(Br)cc1` (centres undefined), the inhibition in assay [1] was 24.3%; in assay [2] it was -0.61%.

Consider `Cc1ccc2c(c1)N(C(=O)CCC(=O)NCCCN1CCN(C)CC1)CC(C)O2` (centres undefined), for which the values for the inhibition in assay [1] and in assay [2] were -11.4% and -10.8%, respectively.

Regarding `COc1cc(C(=O)NCc2ccncc2)cc(Br)c1OCc1ccccc1`, the inhibition in assay [1] was 0.29%; in assay [2], 36.2%.

For `CCC(=O)Nc1ccc2c(c1)C(=O)N(C)[C@@H]1CC[C@@H](CC(=O)NCc3ccc(OC)cc3)O[C@H]1CO2`, the inhibition is -18.1% in assay [1] and -9.9% in assay [2].

`Cc1ccc(O)c(/C=N/NC(=O)Cc2ccc(Cl)cc2)c1`: the inhibition in assay [1] was -11.1%; in assay [2] it was -13.9%.

`CCOC(=O)CN(C)C(=O)CCc1nnc(-c2ccc(-c3ccccc3)cc2)o1`: the results for the inhibition in assay [1] and in assay [2] were -17.7% and 19.8%, respectively.

As to `Cc1nnc(NC(=O)c2nc(S(=O)(=O)Cc3ccccc3)ncc2Cl)s1`, the inhibition in assay [1] is 1.66%; in assay [2], 22.4%.

As to `COc1cc(S(=O)(=O)N(C)Cc2ccc3c(c2)OCCO3)ccc1NC(C)=O`, the inhibition is -27.6% in assay [1] and -19.6% in assay [2].

With `Cc1nc([N+](=O)[O-])c(C(=O)OCc2ccccc2F)n1C`, the inhibition in assay [1] is -22.8%; in assay [2], 1.38%.

In the case of `CCNC(=O)NC(=O)C(C)OC(=O)CCCSc1nc2ccccc2s1` (centres undefined), the inhibition in assay [1] is 14.4%; in assay [2], 22.5%.

`O=C1CSc2ccc(C(=O)Nc3cccc(S(=O)(=O)Nc4ccc(Br)cc4)c3)cc2N1`: the inhibition in assay [1] was 11.2%; in assay [2] it was 25.2%.

For `C=C1C(=O)[C@]23C[C@H]1CCC2[C@]1(C)CCC[C@@](C)(C(=O)O)C1C[C@@H]3O` (some centres undefined), the inhibition in assay [1] was 4.96%; in assay [2], 6.02%.

On to `COC(=O)[C@]12C[C@H](CC(=O)N3CCCCC3)C(=O)N(Cc3ccco3)C1=C[C@H](C(C)C)O[C@@H]2C1CC1`, for which the inhibition in assay [1] is -5.52%; in assay [2], -14.3%.

For the molecule `CCOc1ccc(/C=C/c2c([N+](=O)[O-])c(=O)n(C)c(=O)n2C)cc1`, the inhibition in assay [1] is 7.01%; in assay [2] it was 2.26%.

In the case of `Cc1c(C=O)n(C)n(-c2ccccc2)c1=O`, the inhibition was -14.4% in assay [1] and 2.35% in assay [2].

`CC(C)(C)n1nc(Cc2cccc3ccccc23)c2c(N)ncnc21`: the inhibition is 2.66% in assay [1] and 29.4% in assay [2].

In the case of `CCOc1ccc(-n2cc(C(=O)NCc3ccco3)c3cc(OC)c(OC)cc3c2=O)cc1`, the inhibition in assay [1] is 2.87%; in assay [2], -7.4%.

For the molecule `COc1ccc2c(c1)/C(=C\c1cccc(/C=C3/C(=O)Nc4ccc(OC)cc43)n1)C(=O)N2`, the inhibition is 90.5% (active) in assay [1] and 76.2% (active) in assay [2].

As to `CCOC(=O)c1c(NC(=O)c2cnn3c2NC(c2cccc(OC)c2)CC3C(F)(F)F)sc2c1CCCC2` (centres undefined), the inhibition in assay [1] was 16.7%; in assay [2], -21.9%.
